{"source": "PubChem BioAssay (EPA / NIEHS)", "key": {"THRB (gene 7068)": {"target": "THRB (gene 7068) (UniProt P10828)", "sequence (P10828 whole entry, looked up, the tested form may be a part)": "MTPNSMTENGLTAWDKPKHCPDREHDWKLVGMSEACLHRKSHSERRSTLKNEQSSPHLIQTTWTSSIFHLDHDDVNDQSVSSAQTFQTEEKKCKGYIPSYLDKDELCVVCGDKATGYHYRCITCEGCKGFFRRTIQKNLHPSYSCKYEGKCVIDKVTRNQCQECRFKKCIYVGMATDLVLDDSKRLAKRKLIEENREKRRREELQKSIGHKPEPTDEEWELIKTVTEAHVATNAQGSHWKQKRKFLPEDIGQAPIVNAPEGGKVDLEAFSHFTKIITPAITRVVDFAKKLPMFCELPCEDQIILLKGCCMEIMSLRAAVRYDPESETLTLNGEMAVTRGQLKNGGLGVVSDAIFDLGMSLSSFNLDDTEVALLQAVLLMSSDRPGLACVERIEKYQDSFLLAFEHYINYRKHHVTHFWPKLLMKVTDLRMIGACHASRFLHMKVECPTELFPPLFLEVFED", "test": "TOX21_TRB_BLA_Agonist_Followup_ratio: Tox21 Thyroid Hormone Receptor beta Agonism Beta-lactamase (BLA) Follow-Up Assay, Ratio (AID 2283954)", "procedure,_shortened": "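Agonist mode: compounds (11-point, triplicate) incubated 18 h with HEK293T cells carrying GAL4-DBD/human TRβ-LBD and UAS-β-lactamase. Blue/green (460/530 nm) FRET ratio read after 2 h CCF4-AM loading; CellTiter-Glo viability run in the same plates.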"}, "[1]": {"target": "Nucleoli Translocation, AR (gene 367) (UniProt P10275)", "sequence (P10275 whole entry, looked up, the tested form may be a part)": "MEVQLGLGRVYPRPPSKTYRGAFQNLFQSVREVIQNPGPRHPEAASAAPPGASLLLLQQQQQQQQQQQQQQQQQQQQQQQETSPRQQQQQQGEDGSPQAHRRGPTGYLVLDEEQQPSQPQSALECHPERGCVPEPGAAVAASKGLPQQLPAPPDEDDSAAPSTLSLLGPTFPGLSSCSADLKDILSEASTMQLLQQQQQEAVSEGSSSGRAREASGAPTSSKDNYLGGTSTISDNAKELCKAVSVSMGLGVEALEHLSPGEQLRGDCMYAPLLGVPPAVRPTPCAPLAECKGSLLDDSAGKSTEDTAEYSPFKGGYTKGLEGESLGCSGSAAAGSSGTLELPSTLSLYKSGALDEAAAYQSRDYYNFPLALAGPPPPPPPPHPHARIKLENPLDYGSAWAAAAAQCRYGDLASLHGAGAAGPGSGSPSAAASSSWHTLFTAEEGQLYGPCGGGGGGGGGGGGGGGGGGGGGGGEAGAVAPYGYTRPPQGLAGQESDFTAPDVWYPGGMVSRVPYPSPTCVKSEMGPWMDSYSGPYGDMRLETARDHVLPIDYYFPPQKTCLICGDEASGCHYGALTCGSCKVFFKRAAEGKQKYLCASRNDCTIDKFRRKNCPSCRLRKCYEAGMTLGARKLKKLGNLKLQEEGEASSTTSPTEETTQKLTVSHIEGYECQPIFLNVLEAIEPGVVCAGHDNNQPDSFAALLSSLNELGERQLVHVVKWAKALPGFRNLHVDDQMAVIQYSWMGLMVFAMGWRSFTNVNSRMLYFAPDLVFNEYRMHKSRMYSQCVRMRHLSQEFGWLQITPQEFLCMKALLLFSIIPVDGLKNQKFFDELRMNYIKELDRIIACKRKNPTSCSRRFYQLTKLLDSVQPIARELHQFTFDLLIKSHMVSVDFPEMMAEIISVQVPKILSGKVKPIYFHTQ", "test": "UPITT_HCI_U2OS_AR_TIF2_Nucleoli_Antagonist: University of Pittsburgh U2OS Androgen Receptor-Transcriptional Intermediary Factor 2 (AR-TIF2) Antagonism High Content Imaging Assay for Nucleoli Translocation (AID 2283997)", "procedure,_shortened": "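Antagonism is read as loss of nucleolar AR-RFP signal relative to DHT, imaged in U2OS cells also carrying GFP-TIF2. Compounds screened at 20 uM final, 0.2% DMSO; primary actives retested in triplicate.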"}, "[2]": {"target": "Nucleoli Translocation, AR (gene 367) (UniProt P10275)", "test": "UPITT_HCI_U2OS_AR_TIF2_Nucleoli_Agonist: University of Pittsburgh U2OS Androgen Receptor-Transcriptional Intermediary Factor 2 (AR-TIF2) Agonism High Content Imaging Assay for Nucleoli Translocation (AID 2283998)", "from_the_text": "UPITT_AR_TIF2_PPIB is a cell-based, high-content imaging assay that uses U2OS, a human osteosarcoma cell line, expressing a human androgen receptor fused to red fluorescent protein and the coactivator TIF2 fused to green fluorescent protein. UPITT_HCI_U2OS_AR_TIF2_Nucleoli_Agonist is one of four assay components measured from the UPITT_AR_TIF2_PPIB assay. It is designed to make measurements of red fluorescence localized in the nucleolar region of the cell nucleus as detected with high-content fluorescent imaging.Data from the assay component UPITT_HCI_U2OS_AR_TIF2_Nucleoli_Agonist was analyzed into 1 assay endpoint. This assay endpoint, UPITT_HCI_U2OS_AR_TIF2_Nucleoli_Agonist, was analyzed in the positive analysis fitting direction relative to DMSO as the baseline of activity. Using a type of binding reporter, measures of receptor for gain-of-signal activity can be used to understand the binding at the pathway-level as it relates to the gene AR.\n(§1) Daughter plates containing 2 uL of 10 mM compounds in DMSO were prepared and replicated from the 384-well Library of Pharmacologically Active Compounds (LOPAC) master plates using the Bravo outfitted with a 384-well transfer head. Aluminum adhesive plate seals were applied with an Abgene Seal-IT 100 (Rochester, NY) plate sealer, and the plates were stored at -20 C in a Matrical MatriMinistore (Spokane, WA) automated compound storage and retrieval system. For screening, LOPAC daughter plates were withdrawn from -20C storage, thawed to ambient temperature, centrifuged 1-2 min at 50 g, and the plate seals were removed before the transfer of 98 uL of serum-free tissue culture medium (SFM) into wells using the BioTek Microflo liquid handler (BioTek, Winooski, VT) to generate a 200 uM intermediate stock concentration of library compounds (2.0% DMSO). The diluted compounds were mixed by repeated aspiration and dispensation using a 384-well P30 dispensing head on the Evolution P3 (EP3) liquid handling platform (PerkinElmer, Waltham, MA) and then 5 uL of diluted compounds was transferred to the wells of assay plates. In the LOPAC screen, compounds were individually tested at a final concentration of 20 uM (0.2% DMSO). After the diluted compounds had been transferred from the daughter plates to the primary HCS assay plates, aluminum adhesive plate seals were applied and the diluted daughter plates were stored frozen at -20C. To confirm active compounds identified in the primary screen, we withdrew the LOPAC daughter plates containing the 200 uM intermediate concentration of library compounds (2.0% DMSO) from -20C storage, thawed them to ambient temperature, centrifuged them for 1-2 min at 50 g, and removed the plate seals. A work list was generated to direct the Multiprobe Janus liquid handling platform (PerkinElmer) to cherry pick 75 uL from the wells of the diluted daughter plates that were flagged active in the primary screen and to reformat these into a 384-well plate hit confirmation daughter plate. Five microliters of primary HCS active compounds was then transferred into triplicate wells of assay plates using a 384-well P30 dispensing head on the Evolution P3 (EP3) liquid handling platform (PerkinElmer). […] Daughter plates containing 2 uL of the serially diluted compounds in DMSO were prepared and replicated from the 384-well serial dilution master plates using the Bravo outfitted with a 384-well transfer head. Aluminum adhesive plate seals were applied and plates were stored at -20C. For testing in the bioassays, daughter plates were withdrawn from -20C storage, thawed to ambient temperature, centrifuged for 1-2 min at 50 g, and the plate seals were removed before the transfer of 38 uL of SFM into wells using the BioTek Microflo liquid handler (BioTek) to generate an intermediate stock concentration of library compounds ranging from 1.95 to 500 uM (5.0% DMSO). […]"}, "[3]": {"target": "Ratio of Nucleoli Translocation and Cytoplasm, AR (gene 367) (UniProt P10275)", "sequence (P10275 whole entry, looked up)": "as the sequence (P10275 whole entry, looked up, the tested form may be a part) above", "test": "UPITT_HCI_U2OS_AR_TIF2_Nucleoli_Cytoplasm_Ratio_Antagonist: University of Pittsburgh U2OS Androgen Receptor-Transcriptional Intermediary Factor 2 (AR-TIF2) Antagonism High Content Imaging Assay for Ratio of Nucleoli Translocation and Cytoplasm (AID 2283999)", "procedure,_shortened": "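High-content imaging of red fluorescence ratio, nucleoli versus cytoplasm, in U2OS expressing AR-RFP and TIF2-GFP, fitted relative to DHT. Compounds tested once at 20 uM final, then 0.195 to 50 uM final in serial dilution.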"}, "[4]": {"target": "Ratio of Nucleoli Translocation and Cytoplasm, AR (gene 367) (UniProt P10275)", "test": "UPITT_HCI_U2OS_AR_TIF2_Nucleoli_Cytoplasm_Ratio_Agonist: University of Pittsburgh U2OS Androgen Receptor-Transcriptional Intermediary Factor 2 (AR-TIF2) Agonism High Content Imaging Assay for Ratio of Nucleoli Translocation and Cytoplasm (AID 2284000)", "from_the_text": "UPITT_AR_TIF2_PPIB is a cell-based, high-content imaging assay that uses U2OS, a human osteosarcoma cell line, expressing a human androgen receptor fused to red fluorescent protein and the coactivator TIF2 fused to green fluorescent protein. UPITT_HCI_U2OS_AR_TIF2_Nucleoli_Cytoplasm_Ratio_Agonist is one of four assay components measured from the UPITT_AR_TIF2_PPIB assay. It is designed to make measurements of the ratio of red fluorescence localized in the nucleolar region of the cell nucleus to red fluorescence localized in the cytoplasm as detected with high-content fluorescent imaging.Data from the assay component UPITT_HCI_U2OS_AR_TIF2_Nucleoli_Cytoplasm_Ratio_Agonist was analyzed into 1 assay endpoint. This assay endpoint, UPITT_HCI_U2OS_AR_TIF2_Nucleoli_Cytoplasm_Ratio_Agonist, was analyzed in the positive analysis fitting direction relative to DMSO as the baseline of activity. Using a type of binding reporter, measures of receptor for gain-of-signal activity can be used to understand the binding at the pathway-level as it relates to the gene AR.\nas §1"}, "[5]": {"test": "CCTE_Shafer_MEA_acute_spike_number: CCTE's Neural Acute Assay for Total Number of Spikes, Shafer Lab (AID 2284008; active = hit-call score of the fitted dose curve at least 0.9, where 1 is the maximum; inactive = score below 0.9)", "procedure,_shortened": "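Using an adaptive detector set to 8x rms noise, spikes were counted in 40-min windows before and after compound addition (0.03-40 uM) to rat cortical networks at 37 C; the well-level change from baseline was analysed relative to DMSO.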"}, "[6]": {"test": "CCTE_Shafer_MEA_acute_firing_rate_mean: CCTE's Neural Acute Assay for Mean Firing Rate, Shafer Lab (AID 2284009; active = hit-call score of the fitted dose curve at least 0.9, where 1 is the maximum; inactive = score below 0.9)", "procedure,_shortened": "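Primary rat cortical neurons on 16-electrode MEA wells were exposed on DIV 13 or 15 to compound (0.03-40 uM). Spike counts per recording time, averaged over electrodes, were compared between 40-min baseline and 40-min post-exposure recordings as percent change.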"}, "DIO1 (gene 1733)": {"tested_on": "DIO1 (gene 1733)", "test": "CCTE_GLTED_hDIO1: CCTE's human Deiodinase 1 (DIO1) Inhibition Assay, Great Lakes Toxicology and Ecology Division (GLTED) Lab (AID 2283987)", "procedure,_shortened": "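Chemicals are tested on human DIO1 without cells for 3 h. Uninhibited enzyme frees iodide, which speeds cerium(IV) reduction by arsenic and is read by spectrophotometry.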"}}, "note": "Results filed as inconclusive are left out. The source made the active and inactive calls. The calls were made as follows, unless noted: active = hit-call score of the fitted dose curve at least 0.9, where 1 is the maximum; inconclusive = response in the unintended direction; inactive = score below 0.9.", "data": [{"smiles": "CCCCCCC(O)CO", "note": "(stereo unspecified)", "values": [{"measurement": "outcome", "setting": "THRB (gene 7068)", "result": "inactive"}]}, {"smiles": "NC(CO)(CO)CO", "values": [{"measurement": "outcome", "setting": "THRB (gene 7068)", "result": "inactive"}]}, {"smiles": "Oc1ccc(Cl)cc1Cc1cc(Cl)ccc1O", "values": [{"measurement": "AC50", "setting": "[1]", "result": "12.1 µM (active)"}, {"measurement": "AC50", "setting": "[2]", "result": "1.77 µM (active)"}, {"measurement": "AC50", "setting": "[3]", "result": "16.3 µM (active)"}, {"measurement": "outcome", "setting": "[4]", "result": "inactive"}]}, {"smiles": "CCOC(=O)c1ccccc1C(=C1C=C(Br)C(=O)C(Br)=C1)c1cc(Br)c(O)c(Br)c1", "values": [{"measurement": "outcome", "setting": "[5]", "result": "inactive"}, {"measurement": "outcome", "setting": "[6]", "result": "inactive"}]}, {"smiles": "O=c1cc(-c2ccccc2)oc2ccccc12", "values": [{"measurement": "AC50", "setting": "[1]", "result": "21.9 µM (active)"}, {"measurement": "outcome", "setting": "[2]", "result": "inactive"}, {"measurement": "AC50", "setting": "[3]", "result": "10.5 µM (active)"}]}, {"smiles": "CC(CC=O)CCCC(C)(C)O", "note": "(stereo unspecified)", "values": [{"measurement": "outcome", "setting": "[1]", "result": "inactive"}, {"measurement": "outcome", "setting": "[2]", "result": "inactive"}, {"measurement": "outcome", "setting": "[3]", "result": "inactive"}, {"measurement": "outcome", "setting": "[4]", "result": "inactive"}]}, {"smiles": "Nc1ccc(N)c(Cl)c1", "values": [{"measurement": "outcome", "setting": "[5]", "result": "inactive"}, {"measurement": "outcome", "setting": "[6]", "result": "inactive"}]}, {"smiles": "CC/C=C\\C/C=C\\C/C=C\\CCCCCCCC(=O)O", "values": [{"measurement": "AC50", "setting": "DIO1 (gene 1733)", "result": "20.6 µM (active)"}]}, {"smiles": "CC(C)=CCC[C@H](C)CCO", "values": [{"measurement": "outcome", "setting": "[1]", "result": "inactive"}, {"measurement": "outcome", "setting": "[2]", "result": "inactive"}, {"measurement": "outcome", "setting": "[3]", "result": "inactive"}, {"measurement": "outcome", "setting": "[4]", "result": "inactive"}]}, {"smiles": "CCCCC(CC)COC(=O)c1ccccc1O", "note": "(stereo unspecified)", "values": [{"measurement": "outcome", "setting": "[5]", "result": "inactive"}, {"measurement": "outcome", "setting": "[6]", "result": "inactive"}]}, {"smiles": "CCCCC/C=C\\CCC=O", "values": [{"measurement": "outcome", "setting": "[1]", "result": "inactive"}, {"measurement": "outcome", "setting": "[2]", "result": "inactive"}, {"measurement": "outcome", "setting": "[4]", "result": "inactive"}]}, {"smiles": "CCCCCCCC[N+](C)(CCCCCCCC)CCCCCCCC", "values": [{"measurement": "AC50", "setting": "DIO1 (gene 1733)", "result": "70.8 µM (active)"}]}, {"smiles": "O=C(c1ccc(O)cc1)c1ccc(O)cc1O", "values": [{"measurement": "outcome", "setting": "[5]", "result": "inactive"}, {"measurement": "outcome", "setting": "[6]", "result": "inactive"}]}, {"smiles": "C=C[Si](OC(C)=O)(OC(C)=O)OC(C)=O", "values": [{"measurement": "outcome", "setting": "[5]", "result": "inactive"}, {"measurement": "outcome", "setting": "[6]", "result": "inactive"}]}, {"smiles": "CCCCC(CC)COCC1CO1", "note": "(stereo unspecified)", "values": [{"measurement": "outcome", "setting": "[5]", "result": "inactive"}, {"measurement": "outcome", "setting": "[6]", "result": "inactive"}]}, {"smiles": "CN1C(=O)N(C)C(O)C1O", "note": "(stereo unspecified)", "values": [{"measurement": "outcome", "setting": "[5]", "result": "inactive"}, {"measurement": "outcome", "setting": "[6]", "result": "inactive"}]}, {"smiles": "O=C1CCCN1CCO", "values": [{"measurement": "outcome", "setting": "[5]", "result": "inactive"}, {"measurement": "outcome", "setting": "[6]", "result": "inactive"}]}, {"smiles": "CCCCC/C=C\\C/C=C\\CCCCCCCC(=O)OC", "values": [{"measurement": "AC50", "setting": "DIO1 (gene 1733)", "result": "21 µM (active)"}]}, {"smiles": "CC(C)c1ccc2c(C(C)C)cc(C(C)C)c(S(=O)(=O)O)c2c1", "values": [{"measurement": "outcome", "setting": "[1]", "result": "inactive"}, {"measurement": "outcome", "setting": "[4]", "result": "inactive"}]}, {"smiles": "CO[Si](OC)(OC)c1ccccc1", "values": [{"measurement": "outcome", "setting": "[5]", "result": "inactive"}, {"measurement": "outcome", "setting": "[6]", "result": "inactive"}]}, {"smiles": "CCCc1ccc(OC)cc1", "values": [{"measurement": "outcome", "setting": "[1]", "result": "inactive"}, {"measurement": "outcome", "setting": "[3]", "result": "inactive"}]}, {"smiles": "CCO[Si](C)(OCC)OCC", "values": [{"measurement": "outcome", "setting": "[5]", "result": "inactive"}, {"measurement": "outcome", "setting": "[6]", "result": "inactive"}]}, {"smiles": "CC(C)(Oc1ccc(C2CC2(Cl)Cl)cc1)C(=O)O", "note": "(stereo unspecified)", "values": [{"measurement": "outcome", "setting": "[1]", "result": "inactive"}, {"measurement": "outcome", "setting": "[2]", "result": "inactive"}, {"measurement": "outcome", "setting": "[3]", "result": "inactive"}, {"measurement": "outcome", "setting": "[4]", "result": "inactive"}]}, {"smiles": "Nc1ncn([C@@H]2O[C@H](CO)[C@@H](O)[C@H]2O)c(=O)n1", "values": [{"measurement": "AC50", "setting": "[5]", "result": "0.00765 µM (active)"}, {"measurement": "AC50", "setting": "[6]", "result": "0.00763 µM (active)"}]}, {"smiles": "CC(C)c1ccc2cc(C(C)C)ccc2c1", "values": [{"measurement": "outcome", "setting": "[1]", "result": "inactive"}, {"measurement": "outcome", "setting": "[3]", "result": "inactive"}, {"measurement": "outcome", "setting": "[4]", "result": "inactive"}]}]}
